Calls of active or inactive are those of the source. How the source made its calls: active means hit-call score of the fitted dose curve at least 0.9, where 1 is the maximum; inactive means score below 0.9.
Legend:
[1] = tested on: Brachyury (BRA) Protein Expression, Deisenroth Lab, TBXT (gene 6862); assay: CCTE_Deisenroth_DEVTOX-GLR_legacy_Bra: (Legacy) CCTE's DevTox GLR-Endo Assay Evaluation of Brachyury (BRA) Protein Expression, Deisenroth Lab (AID 2284329)
Procedure, shortened: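 RUES2-GLR human pluripotent cells differentiated 48 h with two 24-h-interval chemical exposures (1 nM - 200 uM, 10 points); fixed, nuclear-stained, imaged. Bra+ cell percentage (intensity 5x BMAD above pluripotent control median) fitted relative to 0.2% DMSO.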

[2] = CCTE_Deisenroth_DEVTOX-GLR_legacy_CellCount: (Legacy) Viability Assessment in CCTE's DevTox GLR-Endo Assay, Deisenroth Lab (AID 2284331); details: actives raise or lower the signal
Procedure, shortened: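 Viability is taken from imaged nuclei counts in fixed RUES2-GLR cultures after 48 h of differentiation under two 24 h-spaced chemical exposures, 10 concentrations from 1 nM to 200 uM, gain or loss versus DMSO baseline.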

[3] = tested on: SRY-box transcription factor 17 (SOX17) Protein Expression, Deisenroth Lab, SOX17 (gene 64321); assay: CCTE_Deisenroth_DEVTOX-GLR_legacy_Sox17: (Legacy) CCTE's DevTox GLR-Endo Assay Evaluation of SRY-box transcription factor 17 (SOX17) Protein Expression, Deisenroth Lab (AID 2284341); details: actives raise or lower the signal
Procedure, shortened: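 Endoderm-differentiation readout in RUES2-GLR human pluripotent cells at 48 h, concentrations spanning 1 nM - 200 uM. Sox17-positive cells divided by total cell count; gain or loss relative to DMSO solvent control, n=4 experimental replicates.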

[4] = tested on: SRY-box transcription factor 2 (SOX2) Protein Expression, Deisenroth Lab, SOX2 (gene 6657); assay: CCTE_Deisenroth_DEVTOX-GLR_legacy_Sox2: (Legacy) CCTE's DevTox GLR-Endo Assay Evaluation of SRY-box transcription factor 2 (SOX2) Protein Expression, Deisenroth Lab (AID 2284346)
Procedure, shortened: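 RUES2-GLR human pluripotent cells seeded 24 h, then differentiated 48 h in defined media with two chemical doses 24 h apart (10-point, 1 nM–200 uM). Fixed, nuclear-stained, imaged; % Sox2+ cells (>5x BMAD over endoderm control median), DMSO-subtracted, fitted upward.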

Measured: outcome

O=C(O)c1ccccc1O
inactive: all assays above

CC(C)Cc1ccc(C(C)C(=O)O)cc1 (stereo unspecified)
inactive: [2] | [4]
